Source: ChEMBL document CHEMBL3988442, “University of Dundee, Small-Polar-MMV Screening Library” (2021)
The whole screen tested about 53,000 compounds, of which about 900 (1.7%) showed an effect of 50% or more. Shown is part of a subset that was picked to be rich in strong results.

Each compound was assayed on Mycobacterium tuberculosis (assay: Cornell - Phenotypic assay to identify agents that inhibit growth of Mycobacterium tuberculosis). Conditions: 10 mM as filed; unlikely as a test dose.
Format: functional
Design: scale not given: direction of the effect not stated beside the values

| Compound | Percent Effect |
| --- | --- |
| CCc1c(O)nc(SCC(=O)c2ccccc2)n(-c2ccccc2)c1=O | 13.57% |
| CCc1nc(CN(C)Cc2ncc(-c3cccs3)o2)cs1 | 22.49% |
| O=C(O)C(F)(F)F.O=C(O)C(F)(F)F.c1cnc(N2CC3(CCN(Cc4cccnc4)C3)C2)nc1 | -25.95% |
| N#Cc1ccc(C(=O)O)nc1/C=C/c1cccc(F)c1 | 2.587% |
| Cc1n[nH]c(C)c1CCC(=O)N[C@@H]1CCC[C@@H](Oc2ccccc2)[C@@H]1O | -14.05% |
| O=C(O)C(F)(F)F.O=C([C@H]1CC[C@@H]2[C@@H](CCN2C2CCOCC2)O1)N1CCOCC1 | 0.461% |
| CCCC1c2cccn2CCN1C(=O)Cn1cnc2sc(C)cc2c1=O (centres undefined) | 53.74% |
| CCNC(=O)C1(CC2CC(c3ccccc3OC)=NO2)CCOCC1 (centres undefined) | -45.09% |
| CCNCCOc1ccc(-c2cc(N)nc3[nH]ccc23)cc1 | 21.99% |
| CS(=O)(=O)N[C@@H]1CN(C(=O)c2cnccn2)[C@@H]2CCCO[C@@H]21 | -34.02% |
| CCCC(=O)N(CCCN1CCOCC1)c1nc2c(C)ccc(Cl)c2s1.Cl | 110.2% |
| Cn1cncc1CN1CCCC1c1cncc(Oc2ccc(Cl)cc2)n1 (centres undefined) | -20.26% |
| Cc1nc(N2CCOCC2)nc2c1CCN(C(=O)C1CCCCC1)CC2 | 34.6% |
| Cc1cc(NC(=O)c2ccccc2Br)n(C)n1 | 11.86% |
| CN(C(=O)C1(C#N)CCCCC1)c1nccs1 | 17.67% |
| CN(C)S(=O)(=O)NC1CC(=O)N(c2ccccc2Cl)C1 (centres undefined) | 14.57% |
| c1ncc(CN2CC(Cc3nccc4cc[nH]c34)C2)cn1 | 24.55% |
| CC(=O)N1CCO[C@@H]2CN(S(=O)(=O)c3ccc(C)cc3)CC[C@@H]2C1 | -25.36% |
| Cc1ccc(CN2C[C@H](OCC3CCOCC3)[C@H]3COC[C@H]32)o1.O=C(O)C(F)(F)F | -26.82% |
| Cc1noc(-c2ccc(-n3ncc(C(=O)O)c3C)nc2)n1 | 11.73% |
| c1cc(N2CCCCC2)ccc1-c1noc(CN2CCOCC2)n1 | 5.485% |
| Cc1nc([C@@H]2C[C@@H]3CCN(C(=O)Cc4cccs4)C[C@H]3O2)no1 | 53.11% |
| Cn1ncc2c1NC(=O)CC2c1ccc(Cl)cc1Cl (centres undefined) | 59.83% |
| COc1cc(C2C3=C(COC3=O)Nc3[nH]nc(C)c32)cc(Br)c1O (centres undefined) | 101.5% |
| CC(C)Nc1nc(N2CCCC2)nc2c1CN(c1ncc(F)cn1)CC2 | 82.11% |
| Cc1cc(C2CCCN(C(=O)COc3ccc(F)cc3)C2)n[nH]1 (centres undefined) | 21.79% |

| Compound | Percent Effect |
| --- | --- |
| O=C(NC(CO)CO)c1coc(COc2cccc(F)c2)n1 | -12.31% |
| O[C@@H]1C[C@H]2CN(Cc3ccccc3)[C@H](Cc3ccccc3)CN2C1 | 7.945% |
| Fc1ccccc1CN1CCC[C@@H](Cn2nnc(-c3cccs3)n2)C1 | 75.98% |
| CO[C@H]1C[C@@H]2CN(C(=O)c3ccc(C)s3)C[C@@H]2C1 | 41.56% |
| Nc1ncc(-c2ccc(Cl)cc2)c(C2CCCNC2)n1 (centres undefined) | -8.441% |
| CC1c2ccc(F)cc2CCN1C(=O)c1[nH]c(=O)[nH]c(=O)c1N (centres undefined) | 102.4% |
| CC(C)N1CCOC(c2ccnc(N(C)C)n2)C1 (centres undefined) | 50.07% |
| CCN(CC(C)C#N)C(=O)CNc1ccc(C(N)=O)c(C)c1 (centres undefined) | 7.465% |
| CC(C)c1cc(C(=O)N2CCN(c3ccc(F)c(Cl)c3)CC2)n(C)n1 | 54.92% |
| CC(C)Nc1nc2c(s1)C(=O)CN(CC1CC1)C2 | -4.506% |
| CCCn1cc(-c2cc(-c3ccoc3)c(C#N)c(N)n2)c(C)n1 | 46% |
| CNC(=O)c1cn[nH]c1C1CCN(Cc2ccccc2F)C1 (centres undefined) | -6.719% |
| CCNC(=O)NC(=O)CNC(C)(C)c1ccc2c(c1)OCCO2 | 27.43% |
| c1ccc(Cn2cccn2)c(CNCC2CNc3ccnn3C2)c1 (centres undefined) | -42.61% |
| Cc1cc(C)n2ncc(CN3C[C@@H](O)[C@H](Oc4ccccc4)C3)c2n1 | 0.3545% |
| Cc1nn(C)cc1C1CC(=O)Nc2c1cnn2C (centres undefined) | 30.3% |
| Cc1nnc(N2CC[C@@H](OCC3CC3)[C@@H](Cc3ccccc3)C2)s1.O=C(O)C(F)(F)F | 81.09% |
| Cc1nc(C)c(CCN2CCC(Oc3ccccc3F)CC2)s1 | 50.26% |
| CCS(=O)(=O)Nc1cnn(Cc2cccc(Cl)c2)c1 | -14.58% |
| O=C(Nc1ccccc1)[C@H]1C[C@@H]2CN(Cc3cccnc3)C[C@H]1O2 | 15.91% |
| COC(=O)c1ccc(N2CCC(N(C)c3ccccc3)CC2)nn1 | 11.3% |
| O=c1c(S(=O)(=O)N2CCCCC2)cccn1Cc1ccccc1Cl | 9.959% |
| COCc1nc2cc(NCc3scnc3C)ccc2o1 | 107% |
| Cc1nc(CN2CC(CO)Oc3ccccc32)sc1C (centres undefined) | 83.41% |
| Cc1cc(C2CCCN(C(=O)c3cccnc3)C2)ccn1 (centres undefined) | -13.34% |
| Cc1nn(CC(=O)N2CCN(c3ccncc3)CC2)c(C)c1Cl | 1.786% |

| Compound | Percent Effect |
| --- | --- |
| Cn1cnc(CN2Cc3nccn3CC2c2ccccc2)c1 (centres undefined) | 25.78% |
| O=C(c1cc(C2CC2)on1)N1CCC(Oc2ncccc2Br)CC1 | 83.65% |
| Cc1cc2ccccc2n1CCC(=O)N1CCC2(CC1)CNC(=O)C2 | -9.599% |
| O=S(=O)(NCCNc1cc(-n2cccn2)ncn1)c1cccs1 | -21.67% |
| CC(C)c1cc(N2CCC(CCC(=O)NC3CC3)CC2)n2nccc2n1 | 19.75% |
| CCn1nc(C)c(CNC(=O)c2cn(CC3CCCO3)nn2)c1C (centres undefined) | -30.41% |
| CN(C)[C@@H]1CCN(C(=O)c2cccn2C)[C@H]1Cc1cnn(C)c1.O=C(O)C(F)(F)F | -22.73% |
| O=C(C[C@@H]1COC[C@H]2CN(Cc3ccc(F)cc3)C[C@@H]12)N1CCCC1.O=C(O)C(F)(F)F | -5.358% |
| CC(C)N1CC[C@@](C)(O)[C@H](n2ccc(=O)[nH]c2=O)C1 | -3.084% |
| COc1ccc(CNC(=O)CNc2ccccc2OC)cc1 | 22.93% |
| COc1cccc(CCC2CCCN(C(C)=O)C2)c1 (centres undefined) | 19.46% |
| CC(C)CNC(=O)CNC(=O)c1nc(Cc2c(Cl)cccc2Cl)no1 | 50.66% |
| CC(C)Nc1nc(N2CCCC2)nc2c1CN(C(C)C)CC2 | 61.73% |
| Cc1nnc(C2CCN(C(=O)c3ccc(-n4cccc4)cc3)CC2)s1 | 34.12% |
| COCCn1ccc2c(NC(=O)C(C)C)cccc21 | 18.08% |
| Cc1cc(C)nc(Nc2nccnc2C2CCCN(C(CO)CO)C2)n1 (centres undefined) | 36.66% |
| CN(C)C(=O)c1ccc2ccc(N3CCN(CC4CC4)CC3)n2c1 | -12.17% |
| CCOc1cccc2c1OCC(C(=O)NS(=O)(=O)c1cncc(Br)c1)=C2 | 44.21% |
| NC(=O)N1CCCN(Cc2cc(F)cc(Br)c2)CC1 | 17.84% |
| CCNc1ncc(C(=O)NCc2cccc(OC(F)(F)F)c2)cn1 | 27.01% |
| Fc1cc(Cl)cnc1N1CCCC(c2nccn2Cc2ccccn2)C1 (centres undefined) | 15.7% |
| CN(CCc1ncnn1-c1ccccc1Cl)C1CCS(=O)(=O)C1 (centres undefined) | -16.6% |
| CC(CO)NC(=O)c1ccc(NCc2ccc(F)c(F)c2)cc1 (centres undefined) | 4.78% |
| Cc1occc1C(=O)N1CCCC(C2=Nc3ccccc3S(=O)(=O)N2)C1 (centres undefined) | 60.62% |
| Cc1nc2ccnn2c(C)c1CCC(=O)N1CCN2CCCCC2C1 (centres undefined) | -1.576% |
| Cc1cnc(C(=O)N2CCN3C[C@H](OCc4cccnc4)C[C@H]3C2)cn1 | -31.84% |

| Compound | Percent Effect |
| --- | --- |
| CN(Cc1ccsc1)C(=O)Cn1c(CS(C)(=O)=O)nc2ccccc21 | 17.82% |
| CCN(CCCNC(=O)Nc1ccccc1C(C)C)S(C)(=O)=O | -25.97% |
| O=C(O)C(F)(F)F.O=C([C@H]1C[C@@H]2CCN(c3cccc(F)c3)C[C@H]2O1)N1CCCC1 | 12.3% |
| COCC(=O)N1CCCCC1c1nc(CN(C)C(C)=O)cc(N(C)C)n1 (centres undefined) | -40.24% |
| Cc1nc2c(c(NCc3ccc(-c4ccccn4)s3)n1)CCNCC2 | 10.6% |
| COc1ccc(C2CC(=O)Nc3nc(N4CCOCC4)sc32)cc1 (centres undefined) | 22.64% |
| O=C1CC(c2ccccc2)c2sc(C(=O)O)c(-c3ccccc3)c2N1 (centres undefined) | 17.04% |
| CS(=O)(=O)N1CC(c2n[nH]c3ncccc23)C1 | -14.19% |
| Br.CCOc1ccc(N(CC(=O)c2ccccc2)C2=NCCCCC2)cc1 | 104.2% |
| Cc1cnn(CCNCc2ccc(OCc3ccncc3)cc2)c1 | -5.152% |
| Cc1nonc1OCCNC(=O)COc1ccc(F)cc1F | 26.66% |
| CN1C[C@@H](N)C[C@H]1C(=O)N1CCC(Cc2ccc(F)cc2)CC1 | -16.49% |
| Cn1ncc2c(N3CCC(CCO)CC3)nc(C(C)(C)C)nc21 | 26.71% |
| N#Cc1ncn(CCC(=O)Nc2cccc(Cl)c2)n1 | 68.3% |
| O=C(O)C(F)(F)F.O=C(c1ccc(F)cc1)N1C[C@@H]2CCN(c3cccnc3)C[C@@H]2C1 | -2.234% |
| CN(C)C(=O)c1cncnc1-c1ccc(CNC(=O)C2CC2)cc1 | 37.26% |
| Cc1cc(C(=O)N2C[C@@H]3OCCN(CCN4CCCC4)[C@@H]3C2)c(C)o1.O=C(O)C(F)(F)F | -34.44% |
| Cc1ccccc1CNC(=O)CNc1ccc(OC2CCOC2)cc1 (centres undefined) | 74.57% |
| CN(C)c1cc2c(nn1)CCN(C(=O)C1CCc3ccccc31)C2 (centres undefined) | -36.17% |
| COCCNC(=O)Cn1c(-c2ccco2)cc2cccnc21 | 49.86% |
| c1ccc2sc(N3CCC4(CCCN4Cc4ncc[nH]4)CC3)nc2c1 | 60.65% |
| Cc1ccc(CN2CCC3(C2)C(=O)N(CC(N)=O)c2ccccc23)s1 (centres undefined) | 3.211% |
| Cc1ccc(C(=O)N2CC[C@@]3(C[C@@H](NS(C)(=O)=O)CCO3)C2)s1 | 6.984% |
| CC(C)CNc1cc(-c2c[nH]nc2C2CCN(C(=O)C3CC3)C2)ccn1 (centres undefined) | 30.66% |
| CCc1ccccc1OC1CN(C(=O)c2ccnc(OC)c2)C1 | 66.55% |
| Cc1noc(C)c1CN1CCC2(CC1)NC(=O)CC2c1cnn(C)c1 (centres undefined) | 47.68% |
